Measured values as given in the supplement of paper PMC11482750.
± gives the standard deviation of the averaged measurements.

These targets were tested with CCC1CCC(=O)O1 [γ-hexalactone] (assay: control-subtracted net OSN firing rate; higher = stronger neuronal activation). Settings: odorant dilution (vol/vol): 1/100.
Method: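 Single sensillum recordings from olfactory sensory neurons. The neurons sit in the maxillary palp or antennal sensilla of D. melanogaster (wild type, mutants, or at1 empty-neuron lines expressing Or42a homologs or the A181D S307P mutant) and of four Scaptomyza species. Each odorant was given as a 1 s pulse from 20 µl loaded on filter paper at 1:100 vol/vol, diluted in mineral oil (γ-hexalactone in DMSO). Spikes were counted in a 0.5 s window starting 0.2 s after onset, background was subtracted, the count was doubled, and the mean solvent-control response was subtracted.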

Row | Target | control-subtracted net OSN firing rate [spikes/s]
1 | Canton-S ab2a | -6.29 ± 11
2 | Canton-S ai2b | 10 ± 6.9
3 | Or67dGal4; UAS-A181D S301P at1 | 42.6 ± 20
4 | Or67dGal4, UAS-Sfla Or42a4 at1 | 6 ± 9.1
5 | Canton-S ab8b | 10 ± 5.8
6 | Canton-S ab3a | 1.82 ± 8.3
7 | Or67dGal4; UAS-SflaOr42a4 at1 | 50.9 ± 14
8 | Canton-S ab9a | 2.67 ± 7.6
9 | Canton-S ab1c | 1.5 ± 4.2
10 | Canton-S ab10a | -0.4 ± 7.9
11 | Or67dGal4, UAS-Sfla Or42a3/+ at1 | 34 ± 6.2
12 | Or67dGal4, UAS-Sfla Or42a4/+ at1 | 3.43 ± 6.4
13 | Canton-S pb1a | 167 ± 28
14 | Canton-S ab8a | 3.2 ± 11
15 | Canton-S at4a | -3 ± 3.5
16 | Canton-S ab5a | 6.2 ± 8.2
17 | Canton-S ab7b | -2 ± 3.3
18 | Canton-S ab2b | 6.86 ± 9.2
19 | Canton-S ab1b | 2.5 ± 8.5
20 | Canton-S pb3a | -1.14 ± 8.2

Row | Target | control-subtracted net OSN firing rate [spikes/s]
21 | Canton-S ab6a | 3.33 ± 7
22 | Canton-S ai3c | 0.5 ± 4.4
23 | Canton-S ab4b | -4 ± 5.3
24 | Canton-S ab6b | 4.22 ± 12
25 | Or67dGal4, UAS-Dmel Or42a at1 | 79 ± 40
26 | Canton-S pb2b | -2.5 ± 3.8
27 | Or67dGal4, UAS-Spal Or42a at1 | 95.8 ± 46
28 | Canton-S pb3b | -2 ± 8.5
29 | Canton-S ai3b | -2.5 ± 6.8
30 | Canton-S ab3b | -0.909 ± 7.1
31 | Canton-S ab9b | -2.67 ± 12
32 | Canton-S ab5b | 1.6 ± 5.2
33 | Or67dGal4; UAS-SflaOr42a3 at1 | 48.8 ± 19
34 | Canton-S ab7a | -7.5 ± 11
35 | Canton-S ai3a | -1.5 ± 3.4
36 | Canton-S ab4a | 2 ± 2
37 | Canton-S pb2a | -7.5 ± 12
38 | Canton-S ab10b | -0.2 ± 5.2
39 | Canton-S ai2a | -2 ± 5.3
40 | Canton-S at4c | -6 ± 5.2
